In the library only some 4% were active in any assay of this set; here they are far more common.
Wnt act: Wnt/beta-catenin pathway activation; activation, % at 9.35 µM; Wnt/beta-catenin reporter cell assay, activator, plate reader; AID 743398; 1.2% of 300,000 active; in the data active = activation above about 30%, passing the limit was not always enough; inconclusive = no clear call, values can overlap the other calls;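 also: 0% = neutral control wells and 100% = positive control wells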
MITF act: MITF TRPM1 promoter activation in melanoma cells; SK-MEL-5 TRPM1-promoter luciferase, 24 h; % of positive control, neutral wells = 0; activation, % at 12.5 µM; 0.75% of 300,000 active;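 active = mean activation of at least 80% with every replicate also reaching 80%; inconclusive = mean reaches 80% but some replicate falls short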;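 also: 0% = neutral control wells and 100% = parthenolide positive control wells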
EWS-Fli inh: EWS/Fli transcriptional activity inhibition | A673 NR0B1-luciferase reporter, viability-normalised | inhibition, % at 12.6 µM | 0.67% of 350,000 active | AID 651661;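 active = mean inhibition of at least 50% after viability correction, with every replicate also passing that limit; inconclusive = mean reaches 50% but only one of two replicates passes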;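 also: firefly luciferase signal divided by Alamar Blue viability fluorescence both relative to DMSO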
MITF TRPM1 inh: MITF TRPM1 promoter inhibition in SK-MEL-5 cells | inhibition, % at 12.5 µM | SK-MEL-5 TRPM1 promoter luciferase, 24 h | 0.83% of 330,000 active | AID 488899;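 active = mean inhibition across replicates of 60% or more, whatever share of single replicates reaches that level; inconclusive = some that reach 60%, reason not given; inactive = mean inhibition across replicates below 60%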
PAX8 reporter: lowers PAX8-driven luciferase in RMG-I cells. RMG-I TPO-luciferase reporter, SteadyGlo, 24 h. inhibition, % at 12.6 µM. 1.2% of 360,000 active;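 active = mean replicate inhibition at least 60% with every replicate also reaching 60%; inconclusive = only one of the two criteria is met; inactive = mean below 60% and not all replicates reaching 60%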;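 also: luciferase light reporting Pax8 driven TPO promoter activity; plate controls were median of neutral control wells for no effect and mitoxantrone controls for full effect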
esBAF inh: inhibitors of esBAF chromatin remodeling in mouse ES cells. reporter increase, % at 12.5 µM. Bmi1-luciferase knock-in reporter, 24 h; 100% = twice the neutral-well signal. 2% of 350,000 active. AID 602393; in the data active = activation above about 40%; inconclusive = no clear call, values can overlap the other calls;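 also: 0% = median of the plate's neutral control wells and 100% = double that signal; a rise in the Bmi1 reporter signal indicates esBAF inhibition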
* = called active by the depositor.

Cc1ccc(C(=O)NCCc2cccs2)cc1 was read as Wnt act -2, MITF act -45, EWS-Fli inh 64*, MITF TRPM1 inh 54, PAX8 reporter 43 and esBAF inh -63.
For CN1C(=O)c2cc(NC(=O)c3ccc(F)cc3)ccc2OC[C@@H]2O[C@H](CC(=O)NCC3CCCCC3)CC[C@@H]21 the results were EWS-Fli inh 24, PAX8 reporter 51 and esBAF inh 31.
For CN(C)c1ccc(C2C3CCCc4ccccc4C3=NN2C)cc1 (stereo not drawn) the results were Wnt act 1, MITF act 32, EWS-Fli inh -61, MITF TRPM1 inh -27, PAX8 reporter -69 and esBAF inh 47*.
For COc1ccc2c(c1)C(C)=CC(C)(C)N2S(=O)(=O)c1ccc(Br)cc1 the results were Wnt act -11, MITF act -53, EWS-Fli inh 50, MITF TRPM1 inh 55, PAX8 reporter 88* and esBAF inh -25.
`COCCn1c(C)cc(C(=O)CSc2nnc3ccccn23)c1C` gave Wnt act -3, MITF act -58, EWS-Fli inh 63*, MITF TRPM1 inh 59, PAX8 reporter 32 and esBAF inh -72.
`O=C(Nc1ccc2c(c1)OCO2)c1cccc(F)c1` gave Wnt act inconclusive, MITF act 71, MITF TRPM1 inh -66 and PAX8 reporter -161.
N/C(=N\OC(=O)c1ccc(Cl)cc1Cl)c1ccccc1 was read as MITF act -9, MITF TRPM1 inh 15 and esBAF inh -67.
Cc1cc(C)c(S(=O)(=O)/N=C2/C=C(Sc3ncn[nH]3)C(=O)c3ccccc32)cc1C was read as MITF act -89, MITF TRPM1 inh 89* and PAX8 reporter 102*.
C[C@@H]1CN([C@@H](C)CO)C(=O)c2cc(NC(=O)Nc3ccc(C(F)(F)F)cc3)ccc2O[C@@H](C)CCCCO[C@H]1CN(C)C(=O)Nc1cccc2ccccc12 was read as EWS-Fli inh 6, PAX8 reporter -8 and esBAF inh 0.
COc1cccc(S(=O)(=O)N(C)C[C@@H]2OCc3ccccc3-c3ccccc3C(=O)N([C@@H](C)CO)C[C@@H]2C)c1 was read as EWS-Fli inh 0, PAX8 reporter 91* and esBAF inh 1.
CC(C)OC(=O)CSc1nc2cc3c(cc2cc1C#N)OCO3 was read as MITF TRPM1 inh -84 and esBAF inh 59*.
For Fc1ccccc1Cn1nnc(-c2ccc3c(c2)OCO3)n1 the results were Wnt act 71*, MITF act 67, MITF TRPM1 inh -72, PAX8 reporter -194 and esBAF inh 22.
Screening CCCC#Cc1ccc([C@H]2[C@@H](C#N)N(C(=O)C3CCCC3)[C@@H]2CO)cc1 returned EWS-Fli inh -9, PAX8 reporter -6 and esBAF inh 11.
For CN(C)CC(=O)Nc1ccc2c(c1)[C@@H]1C[C@H](CC(=O)NCC3CC3)O[C@H](CO)[C@@H]1O2 the results were EWS-Fli inh -14, PAX8 reporter 0 and esBAF inh 0.
C[C@@H]1CCCCO[C@H](CN(C)Cc2ccc3c(c2)OCO3)[C@@H](C)CN([C@@H](C)CO)C(=O)c2cc(NS(=O)(=O)c3ccccc3)ccc2O1 was read as EWS-Fli inh 5, PAX8 reporter -2 and esBAF inh 0.
For CN1C(=O)c2cc(NC(=O)c3cc(F)cc(F)c3)ccc2OC[C@H]2O[C@H](CC(=O)O)CC[C@H]21 the results were EWS-Fli inh 3, PAX8 reporter -3 and esBAF inh 2.
Screening Cc1cc(C(=O)OCC(N)=O)c(C)n1-c1ccccc1 returned Wnt act 3, MITF act 8, EWS-Fli inh -14, MITF TRPM1 inh -7 and PAX8 reporter -39.
`C[C@@H]1CN([C@@H](C)CO)C(=O)Cc2cc(NC(=O)Cc3cn(C)c4ccccc34)ccc2O[C@@H]1CN(C)CC1CC1` gave EWS-Fli inh 8 and esBAF inh 4.
CCN1C/C(=C\c2cccc([N+](=O)[O-])c2)C(=O)/C(=C/c2cccc([N+](=O)[O-])c2)C1 was read as Wnt act 0, MITF act -92, EWS-Fli inh 82*, MITF TRPM1 inh 93* and PAX8 reporter 55.
`C/C(=C\c1ccc(C(=O)O)cc1)c1ccc2c(c1)C(C)(C)CCC2(C)C` gave Wnt act -9, MITF act 8, EWS-Fli inh -11, MITF TRPM1 inh -2, PAX8 reporter -49 and esBAF inh 46*.
For COc1ccc(-c2ccc3c(c2)[C@@H]2[C@@H](CCN2C(=O)C2CCCC2)[C@H](CO)N3C)cc1 the results were EWS-Fli inh -1 and PAX8 reporter 76*.
Cc1ccc(S(=O)(=O)Nc2cccc3c2O[C@H](CN(C)C(=O)Nc2ccc4c(c2)OCO4)[C@H](C)CN([C@H](C)CO)C3=O)cc1 was read as EWS-Fli inh -2 and esBAF inh 72*.
Screening C[C@H]1CN([C@@H](C)CO)S(=O)(=O)c2ccc(-c3ccc(C#N)cc3)cc2O[C@@H]1CN(C)Cc1cccc(F)c1 returned EWS-Fli inh 18, PAX8 reporter 76* and esBAF inh -6.
For C[C@H](CO)N1C[C@H](C)[C@H](CN(C)C(=O)C2CCCCC2)OCCCC[C@H](C)Oc2ccc(NC(=O)NC3CCCCC3)cc2C1=O the results were EWS-Fli inh -3, PAX8 reporter -1 and esBAF inh 3.
For Cc1sc2c(c1C)C(=O)NC(c1ccccc1F)N2 (stereo not drawn) the results were Wnt act 32*, MITF act 33, EWS-Fli inh -41, MITF TRPM1 inh -49 and PAX8 reporter -126.
Screening COc1ccc(/C=C/C(=O)NC(=S)Nc2ccccc2)cc1OC returned Wnt act 1, MITF act 3, EWS-Fli inh 10, MITF TRPM1 inh -3, PAX8 reporter -20 and esBAF inh 3.
For O=C(NCCc1c[nH]c2ccccc12)C(=O)Nc1ccccc1 the results were Wnt act 24, MITF act 58, EWS-Fli inh 7, MITF TRPM1 inh -56, PAX8 reporter -155 and esBAF inh 58*.
For C[C@@H]1CN([C@H](C)CO)S(=O)(=O)c2ccc(C#Cc3ccccn3)cc2O[C@H]1CN(C)Cc1ccccc1 the results were EWS-Fli inh 1 and esBAF inh 10.
For O=C(N/N=C/c1ccc(Br)s1)c1ccco1 the results were Wnt act 43*, MITF act inconclusive, EWS-Fli inh -71, MITF TRPM1 inh -76 and PAX8 reporter -96.
For CCCCOc1ccc(NC(=O)c2cnc(C)cn2)cc1 the results were Wnt act 15, MITF act 33, MITF TRPM1 inh -34, PAX8 reporter -70 and esBAF inh 58*.
Screening CCc1nnc(NC(=O)CSc2ncnc3c2cnn3-c2ccc(OC)cc2)s1 returned Wnt act 38*, MITF act 14, MITF TRPM1 inh -10 and esBAF inh 3.
